Among all 390,000 compounds or so, about 2,600 (0.67%) were called active.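 How the source made its calls: active means mean inhibition of replicates at least 50% and at least half of replicates each reaching 50%; inconclusive means half or more replicates reach 50% but mean below 50%; inactive means the rest.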 For the sample, actives were picked, then their nearest neighbours and some compounds at random.
The compounds below were run against Transforming acidic coiled-coil-containing protein 3 (Homo sapiens) (UniProt Q9Y6A5) (assay: inhibitors of ARNT PAS-B binding to TACC3 – biochemical, AlphaScreen, single concentration, primary screen (AID 623870;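 further: 0% = complete ARNT plus TACC3 wells and 100% = ARNT alone without TACC3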)). Conditions: AlphaScreen His-ARNT PAS-B/GST-TACC3 binding, luminescence; at 9.99 µM; active compounds read high; TACC3 fragment carries E629A point mutation.

inhibition, inactive:
CN1c2ccc(-c3cccc(C#N)c3)cc2[C@H]2[C@H](CCN2S(=O)(=O)c2cccc(F)c2)[C@@H]1CO -10.1%
O=c1nc(N/N=C/c2ccco2)cn[nH]1 5.23%
O=C(NCCN1C(=O)C2C3C=CC(C3)C2C1=O)Nc1ccccn1 (configuration not stated) 0.008%
Cc1ccccc1OCCC(=O)Nc1c(C)n(C)n(-c2ccccc2)c1=O 5.66%
CC(C)NC(=O)Nc1cccc2c1O[C@H](CN(C)S(=O)(=O)c1ccccc1)[C@@H](C)CN([C@@H](C)CO)C2=O -11.5%
O=C(NC[C@@H]1[C@@H](c2ccccc2)[C@H](CO)N1C(=O)C1CCC1)NC1CCCC1 -6.78%
COc1ccc(Cl)cc1NC(=O)c1cccc(N2C(=O)C3CC=CCC3C2=O)c1 (configuration not stated) 3.74%
CCCN(C)C[C@H]1Oc2ncc(C#CCOC)cc2C(=O)N([C@@H](C)CO)C[C@H]1C -7.68%
COc1cc(CNCc2ccc(OC)c3ccccc23)cc(OC)c1OC 4.98%
C=CCOc1ccc(/C=N/NC(=O)C(C)Sc2ccccn2)cc1OCC (configuration not stated) 14.2%
C[C@@H]1CN([C@H](C)CO)S(=O)(=O)c2ccc(-c3cncnc3)cc2O[C@H]1CN(C)C(=O)Cc1ccccc1 -17%
CO[C@@H]1CC[C@@H]2CCOc3ccc(C#N)cc3C(=O)N(C)C[C@H](c3ccccc3)CC(=O)N(C)C[C@H]1O2 -7.48%
O=C(NC[C@@H]1[C@@H](c2ccccc2)[C@H](CO)N1C(=O)Cc1cccnc1)C1CC1 -0.188%
CCCNC(=O)Nc1ccc2c(c1)OC[C@@H](C)N(C(=O)c1ccccc1F)C[C@H](C)[C@@H](OC)CN(C)C2=O -9.6%
CCCN(C)C[C@H]1Oc2ncc(-c3cccnc3)cc2C(=O)N([C@@H](C)CO)C[C@@H]1C -0.744%
Cc1noc(C)c1NC(=O)Nc1cccc2c1O[C@H](CN(C)C(=O)Nc1c(C)noc1C)[C@@H](C)CN([C@@H](C)CO)C2=O 2.88%
CNC[C@H]1OCCCC[C@H](C)Oc2ccc(NS(C)(=O)=O)cc2C(=O)N([C@@H](C)CO)C[C@H]1C -0.797%
COCC#Cc1cnc2c(c1)C(=O)N([C@@H](C)CO)C[C@@H](C)[C@@H](CN(C)C(=O)Nc1ccc(OC)cc1)O2 4.88%
COc1ccccc1NC1=NC(c2ccc(Cl)cc2)N=C(N)N1 (configuration not stated) -1.44%
C[C@H]1CN([C@@H](C)CO)C(=O)Cc2cc(NS(C)(=O)=O)ccc2O[C@@H]1CN(C)S(=O)(=O)c1cccs1 -10.4%
CN1[C@@H]2c3ccc(-c4cccc(F)c4)c(=O)n3C[C@@H]2[C@@H](CO)[C@@H]1C(=O)NC1CCC1 -9.74%
CN1C(=O)c2cc(NC(=O)c3cnccn3)ccc2OC[C@@H]2O[C@H](CC(=O)NC3CCC3)CC[C@@H]21 -9.79%
CCN(C[C@H]1[C@H](c2ccc(-c3ccccc3)cc2)[C@H](CO)N1CC1CC1)C(C)=O 2.62%
C[C@@H]1CCCCO[C@H](CN(C)C(=O)CCC(F)(F)F)[C@H](C)CN([C@@H](C)CO)C(=O)c2cc(NC(=O)CCCCCC(=O)Nc3ccccc3N)ccc2O1 0.568%
C[C@H](CO)N1C[C@H](C)[C@H](CN(C)C(=O)Nc2cccc3ccccc23)Oc2ccc(NS(C)(=O)=O)cc2C1=O -5.79%
C[C@@H]1CN([C@@H](C)CO)C(=O)c2cccc(N(C)C)c2O[C@@H]1CN(C)S(=O)(=O)c1ccccc1 -5.11%
COc1ccc(C(=O)Nc2ccc3c(c2)C(=O)N(C)C[C@@H](OC)[C@H](C)CN(C(C)=O)[C@@H](C)CO3)cc1 -6.1%
CC(Nc1nc(C(F)(F)F)nc2ccccc12)c1cccs1 (configuration not stated) -5.59%
COc1ccc(-c2ccc3c(c2)[C@H]2[C@H](CCN2C(=O)c2ccc4c(c2)OCO4)[C@@H](CO)N3)cc1 2.52%
C/C=C/c1cnc2c(c1)C(=O)N([C@H](C)CO)C[C@H](C)[C@@H](CN(C)S(=O)(=O)c1ccccc1F)O2 -4.04%
COc1cccc(NC(=O)Nc2ccc3c(c2)C(=O)N(C)C[C@@H](OC)[C@H](C)CN(CC2CC2)[C@H](C)CO3)c1 -0.496%
Cc1cc(S(=O)(=O)NCc2ccccn2)c(Cl)cc1Cl -1.4%
COc1ccc(S(=O)(=O)N(C)C[C@@H]2OCCCC[C@@H](C)Oc3ccc(NS(C)(=O)=O)cc3C(=O)N([C@H](C)CO)C[C@@H]2C)cc1 -15.8%
O=C(C[C@@H]1C[C@H]2c3cc(NC(=O)C4CCOCC4)ccc3O[C@H]2[C@H](CO)O1)NCc1ccc2c(c1)OCO2 -5.45%
O=C(COC(=O)c1ccc(Br)o1)NC12CC3CC(CC(C3)C1)C2 6.24%
O=C(Nc1ccc(S(=O)(=O)N2CCOCC2)cc1)c1ccc2ncsc2c1 8.14%
C[C@@H]1CN([C@@H](C)CO)C(=O)c2cccc(NC(=O)Nc3ccc(C(F)(F)F)cc3)c2O[C@@H]1CN(C)S(=O)(=O)c1cccs1 -2.19%
COCC#Cc1ccc2c(c1)O[C@@H](CN(C)Cc1ccccn1)[C@@H](C)CN([C@@H](C)CO)S2(=O)=O -0.755%
O=C(CC1CC1)N1[C@H](CO)[C@@H]2c3ccccc3N(S(=O)(=O)c3ccc(F)cc3)C[C@@H]21 -6.11%
Cc1ccccc1N1CCN(C(=O)c2cccnc2)CC1 -7.09%
COc1cc(C2c3cc4c(cc3C(O)C3COC(=O)C23)OCO4)cc(OC)c1OC (configuration not stated) -5.89%
O=C(NCCCc1ccccc1)C(=O)NCC1OCCN1S(=O)(=O)c1ccccc1 (configuration not stated) 0.478%
Cc1ccsc1/C=N/NC(=O)Cc1cc(=O)[nH][nH]1 1.12%
O=C(N[C@@H]1CC[C@@H](CCn2cc(-c3ccccn3)nn2)O[C@@H]1CO)c1ccccc1 40.7%
C[C@H](CO)N1C[C@H](C)[C@H](CN(C)C)Oc2ccc(NC(=O)Cc3ccccc3)cc2CC1=O -9.42%
O=C(C1CCCC1)N1[C@H](CO)[C@@H]2c3ccccc3N(S(=O)(=O)c3ccccc3)C[C@@H]21 -1.74%
O=C(N[C@H]1CC[C@H](CCNS(=O)(=O)c2ccc(F)cc2)O[C@H]1CO)c1cccc(F)c1 3.52%
C[C@@H]1CN([C@@H](C)CO)C(=O)c2cccc(NC(=O)c3nc4ccccc4s3)c2O[C@@H]1CN(C)Cc1ccc(Cl)c(Cl)c1 -2.22%
C[C@@H]1CN([C@H](C)CO)C(=O)c2ccccc2-c2ccccc2CO[C@@H]1CN(C)S(=O)(=O)CC(F)(F)F -0.141%
C/C=C/c1ccc([C@H]2[C@@H](CO)N(S(C)(=O)=O)[C@@H]2CN(C)C(=O)CC)cc1 7.87%
CCCNC(=O)C[C@H]1C[C@@H]2c3cc(NC(=O)C4CCOCC4)ccc3O[C@@H]2[C@@H](CO)O1 -13.8%
CCc1nnc(NC(=O)CCN(c2ccc(C)cc2)S(=O)(=O)c2ccccc2)s1 2%
O=C(O)C[C@@H]1C[C@@H]2c3cc(NC(=O)Nc4ccccc4)ccc3O[C@@H]2[C@H](CO)O1 -4.96%
CCOc1ncccc1C(=O)NCCc1ccc(OC)cc1 3.87%
C[C@H](CO)N1C[C@H](C)[C@@H](CN(C)Cc2ccncc2)Oc2ncc(C#CC3CC3)cc2C1=O -1.14%
CO[C@@H]1CN(C)C(=O)c2ccc(NC(=O)Nc3cc(Cl)cc(Cl)c3)cc2OC[C@H](C)NC[C@H]1C 17.2%
CCCc1cc(=O)oc2c(C)c(O)c(CN3CCCCC3)cc12 0.049%

inhibition, active:
CC(NC(=O)c1ccco1)C(=O)Nc1nc(-c2ccccn2)cs1 (configuration not stated) 65.4%
N/C(=N\OC(=O)Cc1ccc([N+](=O)[O-])cc1)c1ccccn1 55.4%
CC(C(=O)Nc1ccc(O)c(C(=O)O)c1)N1C(=O)/C(=C/c2cccs2)SC1=S (configuration not stated) 55.9%
O=C1c2cccc3cccc(c23)C(=O)N1CCCCCc1n[nH]c(=S)o1 28.3%
Oc1c(CN2CCN(c3ccc(F)cc3)CC2)cc(Cl)c2cccnc12 73.2%
COc1ccc2ccccc2c1CNCc1ccccn1 55.2%
CCN(CC)c1ccc(/C=N/Nc2nc(C)cc(C)n2)c(O)c1 69.4%
ON=C1/C(=N\O)CC2(C/C1=N/O)OCCO2 59%
CCN(CC)CCOc1ccc2c(c1)C(=NNC(=O)c1ccccn1)c1cc(OCCN(CC)CC)ccc1-2 58.8%
COc1cccc(/C=N\NC(=O)C2=NNC(=O)C2C)c1O (configuration not stated) 71.4%
CCOc1cccc(/C=N/NC(=S)NCCN2CCOCC2)c1O 64.9%
CC[C@]1(O)CC2CN(CCc3c([nH]c4ccccc34)[C@@](C(=O)OC)(c3cc4c(cc3OC)N(C=O)[C@H]3[C@@](O)(C(=O)OC)[C@H](OC(C)=O)[C@]5(CC)C=CCN6CC[C@]43[C@@H]65)C2)C1 (some centres not stated) 52.9%
CCN(C(=O)Cc1nc(N)n[nH]1)C1(C(=O)Nc2ccccc2)CCCCC1 73.1%
Cc1c(NC(=O)CSc2cccc3cccnc23)c(=O)n(-c2ccccc2)n1C 93.2%
CC1=NN(c2ccc(Cl)c(C(=O)O)c2)C(=O)/C1=C/c1ccc(-c2ccccc2[N+](=O)[O-])o1 29.2%

From PubChem BioAssay AID623870 (Broad Institute, 2012)
